According to PubChem BioAssay AID2391 (Southern Research Specialized Biocontainment Screening …, 2010):
About 410 (0.13%) of roughly 310,000 compounds were called active. Not shown: some 2% with an inconclusive outcome. No rule for the calls is given here. A selection follows. Potency and affinity values are given separately.

Experiment: RSV antiviral activity via CPE protection, HEp-2 cells, primary 10 µM value included (AID 2391)
Conditions: RSV-induced CPE inhibition, at 10 µM, stronger effect = higher value

CPE inhibition, inactive:
CCC(C)NC(=O)c1nc2c(nnn2Cc2ccccc2Cl)c(=O)[nH]1 (centres undefined) 1.33%
CC1C2C(C)N(C)C(=O)N(C)C2N(C)C(=O)N1C (centres undefined) 2.07%
CCOc1ccc2nc(NS(=O)(=O)c3cccs3)sc2c1 1.43%
CC1(C(=O)Nc2nc3ccccc3s2)CC1(Br)Br (centres undefined) 9.49%
CCOc1ccc2nc(NC(=O)C(NS(=O)(=O)c3cccs3)C(C)C)sc2c1 (centres undefined) 19.6%
CCCC(=O)Nc1nc2ccc(OCC)cc2s1 2.67%
C/C(=N/NS(C)(=O)=O)c1ccc2ccccc2c1 -0.76%
CC(C)C(=O)Nc1cccc(-c2cnc3ccccc3n2)c1 -1.56%
O=C(NNC(=O)C1CC1c1ccccc1)Nc1ccccc1 (centres undefined) 1.51%
Cc1cc(N2CCOCC2)n2cc(-c3ccccc3)nc2n1 1.5%
Cc1cc(N2CCN(c3ccccc3Cl)CC2)n2cc(-c3ccccc3)nc2n1 5.23%
CCCC(=O)N/C(N)=N/c1nc(C)c2ccccc2n1 0.78%
N#CCCn1cc(CNC2CCC(O)CC2)c2ccccc21 (centres undefined) 2.18%
Cn1nc(SCC(=O)O)sc1=S -0.46%
Cc1ccc2cc(CN(CC3CCCO3)C(=S)NCc3ccco3)c(=O)[nH]c2c1 (centres undefined) 1.42%
Cc1ccc2cc(CN(Cc3ccco3)C(=S)NCC3CCCO3)c(=O)[nH]c2c1C (centres undefined) 2%
COc1ccc(C(=O)COC(=O)CCn2nnc(-c3cccs3)n2)cc1 1.36%
NC(=O)C1CCN(c2ccc(C(F)(F)F)cc2[N+](=O)[O-])CC1 16.8%
O=[N+]([O-])c1cc(C(F)(F)F)ccc1N1CCCC(O)C1 (centres undefined) 9.15%
COCC1CCN(C(=O)C2CCC(=O)N(Cc3cccc(F)c3)C2)CC1 (centres undefined) 2.17%
c1csc(-c2nn3c(Cn4nnc5ccccc54)nnc3s2)c1 26.6%
c1ccc2c(c1)nnn2Cc1nnc2sc(-c3ccncc3)nn12 1.65%
c1ccc2c(c1)ncn2Cc1nnc2sc(-c3ccncc3)nn12 -0.84%
Clc1cccc(-c2nn3c(Cn4cnc5ccccc54)nnc3s2)c1 34%
c1cncc(-c2nn3c(Cn4cnc5ccccc54)nnc3s2)c1 15.6%
c1ccc(Cc2nn3c(Cn4cnc5ccccc54)nnc3s2)cc1 5.56%
Cc1ccc[n+](C(C)C(=O)Nc2ccc(C)c([N+](=O)[O-])c2)c1 (centres undefined) 0.22%
COc1cccc(NC(=O)CNc2cc(S(=O)(=O)N3CCOCC3)ccc2N2CCCC2)c1 -0.7%
CC(C)(C)CC(=O)NC(=S)NCc1ccccc1 5.07%
CC(C)(C)C(=O)NC(=S)NCCc1ccccc1 2.62%
COc1ccc(/C(C)=N/OCC(=O)N=Nc2c(O)[nH]c3ccc(Br)cc23)cc1 4.9%
O=C(Nc1ccc(F)cc1F)C1CC(=O)N(Cc2ccccc2)C1 (centres undefined) 0.74%
CCc1c(C)nc2ncnn2c1N1CCC(C(=O)NCc2cccs2)CC1 11%
O=C(NC(=S)NNC(=O)c1ccccc1O)c1cccc([N+](=O)[O-])c1 16.2%
C=CCN1CC(c2nc3ccccc3n2CCOc2ccccc2)CC1=O (centres undefined) 0.6%
CCn1c(C2CC(=O)N(Cc3ccccc3)C2)nc2ccccc21 (centres undefined) 1.99%
Cn1c(SCC(=O)NC2CCCC2)nnc1-c1ccncc1 0.88%
COc1ccc(C(=O)Nc2cccc(C(=O)N3CCCCC3)c2)cc1 3.16%
Cc1ccccc1Nc1nc(N)nc(COC(=O)c2cccn2C)n1 4.72%
CCc1ccccc1Nc1nc(N)nc(COC(=O)c2c(C)noc2C)n1 3.24%
Cc1cc(C)nc(-n2nc(C)c(Oc3ccccc3O)c2C)n1 1.29%
Cc1nn(-c2ccccn2)c(C)c1Oc1ccccc1O 0.08%
CCC(=O)c1ccc(OCC(=O)N(C)CC(=O)Nc2cccc(F)c2)cc1 -0.9%
CC(=O)Nc1ccc2c3c(cccc13)CC2 3.08%
COc1ccc(NC(=O)[C@H](Cc2c[nH]c3ccccc23)NC(=O)[C@@H]2Cc3ccccc3CN2)cc1 1.35%
Cc1cccc(NC(=O)[C@H](Cc2c[nH]c3ccccc23)NC(=O)[C@@H]2Cc3ccccc3CN2)c1 3.9%
Cc1cc(N2CCOCC2)nc2ccc(NC(=O)CCC(=O)N3CCN(c4ccccc4F)CC3)cc12 13.8%
CC(NC(=O)COc1ccc(Br)cc1)C(=O)O (centres undefined) 0.8%
CN1CCN(C2=NC(=O)/C(=C/c3ccccc3OS(=O)(=O)c3ccccc3)S2)CC1 1.12%
O=C1N=C(N2CCOCC2)S/C1=C\c1ccc(OS(=O)(=O)c2ccccc2)cc1 0.11%
CC(=O)N1c2ccccc2N(Cc2ccc(C)cc2C)C(=O)C1(C)C 5.65%
Cc1cc(C)nc(NC(=O)c2c(F)c(F)c(F)c(C(=O)Nc3cc(C)cc(C)n3)c2F)c1 -2.23%
CCn1cc(C(=O)O)c(=O)c2cc(F)c(N3CCN(C(=S)NC(=O)c4ccccc4)CC3)cc21 -1.03%
CCn1cc(C(=O)NCc2ccncc2)c(=O)c2cc(F)c(N3CCN(C(=O)c4ccco4)CC3)cc21 4.28%
CCC(=O)N1CCN(c2cc3c(cc2F)c(=O)c(C(=O)O)cn3CC)CC1 0.7%
CCn1cc(C(=O)NCc2ccco2)c(=O)c2cc(F)c(N3CCN(C(=O)c4ccco4)CC3)cc21 0.76%
COc1ccccc1C1CCCN1Cc1nc(-c2cc3c(cc2Cl)OCO3)oc1C (centres undefined) 1.45%
CCOc1ccccc1-c1nc(CN2CCCC2c2nccs2)c(C)o1 (centres undefined) 5.15%
COCc1ccc(CN2CCCC(CO)(Cc3ccccc3C)C2)o1 (centres undefined) -0.94%
CCOC(=O)c1cnc(Cc2ccccc2)[nH]c1=O 1.25%
N#Cc1nc(COc2ccccc2Cl)oc1N1CCCC1 40.5%
Cc1c(C(=O)O)oc2ccc3c(c12)C(O)CC(C)(C)O3 (centres undefined) 1.72%
CN(CC(=O)Nc1ccccc1Cl)C(=O)c1cc(C2CC2)nn1-c1ccccc1 1.34%
O=C(O)c1cc(C2CC2)nn1-c1ccccc1 -0.32%
CCc1ccccc1NC(=O)CN(C)C(=O)c1cc(C2CC2)nn1-c1ccccc1 0.49%
CCc1ccccc1NC(=O)CNC(=O)c1cc(C2CC2)nn1-c1ccccc1 -0.83%
CCN(CC(=O)Nc1c(F)cccc1F)C(=O)C1CCN(C(=O)Nc2ccccc2)CC1 0.36%
O=C(NC1CCCC1)C1CC(=O)N(c2ccccc2)C1 (centres undefined) 1.22%
CS(=O)(=O)c1ccc(C(=O)OCC(=O)Nc2cccc(S(=O)(=O)N3CCCC3)c2)cc1 1.77%
O=C(CSc1nccn(-c2ccc(Br)cc2)c1=O)Nc1ccccc1F 0.04%
CSc1nc(Oc2ccc(C)cc2)cc(C(F)(F)F)n1 0.19%
CCNC(=S)N1CCN(c2nc(-c3ccc(F)cc3)cs2)CC1 2.45%
O=C(c1ccc(-c2ccccc2Cl)o1)N1CCN(S(=O)(=O)c2cccs2)CC1 0.24%
CCOC(=O)[C@H]1[C@H]2COc3cc(OC)ccc3[C@@H]2N2C(=O)CN(Cc3ccc(OC)cc3)C(=O)[C@@]12C 2.03%
COc1ccc(NC(=S)NCCN2CCC(C)CC2)cc1Cl -1.89%
CC(C)OCCCNC(=O)c1ccc2c(c1)NC(=O)c1ccccc1S2 3.89%
COc1ccc(C(=O)c2coc3ccc(OC(C)=O)cc23)cc1 4.53%
COc1ccc2occ(C(C)=O)c2c1 0.49%
CN1C=C(C(F)(F)F)C=C/C1=C(\C#N)c1nnc2n1CCCCC2 1.8%
COc1ccc(C2CCCN2C(=O)Nc2ccccc2)cc1OC (centres undefined) 2.18%
COc1ccc(CNC(=O)CCCn2nc(C)n3ccnc3c2=O)cc1 1%
C=Cn1cc[n+](CC(=O)c2cccs2)c1 0.58%
COc1ccc2[nH]cc(C(=O)CN3CCC(C)CC3)c2c1 0.91%
COc1ccc2[nH]cc(C(=O)CN3CCCCC3)c2c1 -0.42%
O=C1CCCN1c1ccc(C(=O)N(Cc2nnc(-c3ccc(Cl)cc3)o2)C2CC2)cc1 1.99%
O=C(c1ccc(Cl)c(S(=O)(=O)N2CCOCC2)c1)N(Cc1nnc(-c2ccccc2Cl)o1)C1CC1 14.6%
CC(C)CCOC(=O)C(C)Sc1n[nH]c(=O)[nH]c1=O (centres undefined) 8.79%
COC(=O)c1ccccc1NC(=O)c1ccc(-c2ccc(Br)cc2)o1 4.75%
O=C(NC(=S)Nc1ccccc1O)c1ccc(-c2ccc(Cl)cc2)o1 -1.25%
Cc1c(NC(=S)NC(=O)c2ccc(-c3ccc(Cl)cc3)o2)cccc1C(=O)O 53.5%
Cc1cc(O)c(NC(=S)NC(=O)c2ccc(-c3ccc(Cl)cc3)o2)cc1C 11.3%
O=C(O)c1ccc(NC(=S)NC(=O)c2ccc(-c3ccc(Br)cc3)o2)cc1 10.7%
Cc1ccc(NC(=S)NC(=O)c2ccc(-c3ccc(Cl)cc3)o2)c(O)c1 1.42%
O=C(N/C(=C/c1cccc([N+](=O)[O-])c1)C(=O)N1CCCCC1)c1ccco1 -0.57%
